In PubChem BioAssay (Tox21):
Where “and” joins values, the source holds several entries; their conditions need not be identical. Identical values can stand only once. Results filed as inconclusive are left out. Calls of active or inactive are those of the source. Unless noted, calls follow the shape of the dose curve; as a rule, active = well fitted curve in the direction sought with a large enough effect in the repeat runs; inconclusive = weak or mixed curves; inactive = no such curve, though single readings can be large; an effect the other way counts as inactive or inconclusive.

Legend:
[1] = qHTS assay to identify small molecule antagonists of the glucocorticoid receptor (GR) signaling pathway - cell viability counter screen (AID 720693); also: nearly all actives have a fitted effect of over 55% in size
[2] = qHTS assay for identifying genotoxic compounds that show differential cytotoxicity against isogenic chicken DT40 cell lines with known DNA damage response pathways - wild type cell line (AID 743012); also: nearly all actives have a fitted effect of over 60% in size; also: potency is read from the fitted curve at half-maximal effect
Outline: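 Cytotoxicity in repair-proficient parental chicken DT40 cells serves as the comparator for Rad54/Ku70- and Rev3-deficient lines. Cells were exposed to compounds for 40 h at 37 C/5% CO2, and ATP-based luminescence (CellTiter-Glo) measured viability.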

[3] = qHTS assay for identifying genotoxic compounds that show differential cytotoxicity against isogenic chicken DT40 cell lines with known DNA damage response pathways - Rad54/Ku70 mutant cell line (AID 743015); also: nearly all actives have a fitted effect of over 60% in size; also: potency is read from the fitted curve at half-maximal effect
[4] = qHTS assay to identify small molecule antagonists of the androgen receptor (AR) signaling pathway - cell viability counter screen (AID 743033; also: nearly all actives have a fitted effect of over 45% in size; also: potency is read from the fitted curve at half-maximal effect)
[5] = qHTS assay to identify small molecule antagonists of the androgen receptor (AR) signaling pathway using the MDA cell line - cell viability counter screen (AID 743041; also: nearly all actives have a fitted effect of over 45% in size; also: potency is read from the fitted curve at half-maximal effect)
Outline: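 Using the breast carcinoma line MDA-kb2 AR-luc, test chemicals were co-incubated with R1881 for 16 h; CellTiter-Fluor reagent, added at 15.5 h, provided a fluorescence measure of live cells.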

[6] = target: Androgen receptor (Homo sapiens) (UniProt P10275); assay: qHTS assay to identify small molecule antagonists of the androgen receptor (AR) signaling pathway (AID 743035; active = well fitted inhibition curve with a large enough effect in the signal ratio in the repeat runs, not every such curve was filed as active; the % refers to the signal ratio)
Outline: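 Steps: seed AR-UAS-bla GripTite HEK293 cells, incubate 4 h at 37C; pin in test compound, then add agonist R1881; incubate 16 h at 37C; add LiveBLAzer B/G FRET substrate, 2 h at room temperature; read fluorescence.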

[7] = target: Androgen receptor (Homo sapiens) (UniProt P10275); assay: qHTS assay to identify small molecule agonists of the androgen receptor (AR) signaling pathway (AID 743036; active = well fitted activation curve with a large enough effect in the signal ratio in the repeat runs, with a control signal flat, not every such curve was filed as active; the % refers to the signal ratio)
Outline: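 AR-UAS-bla HEK293 cells, plated 4 h before dosing, were treated with compound for 16 h at 37C. beta-Lactamase reporter read after 2 h with LiveBLAzer B/G FRET substrate at room temperature.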

[8] = target: Androgen receptor (Homo sapiens) (UniProt P10275); assay: qHTS assay to identify small molecule agonists of the androgen receptor (AR) signaling pathway using the MDA cell line (AID 743040; also: nearly all actives have a fitted effect of over 20% in size); conditions: MDA-kb2 AR-luc cells, MMTV luciferase, 16 h; activity change: at 70.3 µM (top of the series), stronger effect = higher value
Outline: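 Stable MMTV-luciferase reporter in MDA-kb2 cells; note the promoter carries GR as well as AR response elements. 16 h compound treatment, 37C, 0% CO2; ONE-Glo luminescence endpoint.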

[9] = target: Androgen receptor (Homo sapiens) (UniProt P10275); assay: qHTS assay to identify small molecule antagonists of the androgen receptor (AR) signaling pathway using the MDA cell line (AID 743042; also: nearly all actives have a fitted effect of over 55% in size)
Outline: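 Antagonist mode: compounds plus R1881 agonist added to MDA-kb2 AR-luc cells, incubated 16 h at 37C. Luciferase reporter luminescence quantified, with multiplexed CellTiter-Fluor readout for cell viability.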
% is scaled to controls: 0 for no effect and ±100 for the full control effect.

Androgen receptor (Homo sapiens), sequence (P10275 whole entry, looked up): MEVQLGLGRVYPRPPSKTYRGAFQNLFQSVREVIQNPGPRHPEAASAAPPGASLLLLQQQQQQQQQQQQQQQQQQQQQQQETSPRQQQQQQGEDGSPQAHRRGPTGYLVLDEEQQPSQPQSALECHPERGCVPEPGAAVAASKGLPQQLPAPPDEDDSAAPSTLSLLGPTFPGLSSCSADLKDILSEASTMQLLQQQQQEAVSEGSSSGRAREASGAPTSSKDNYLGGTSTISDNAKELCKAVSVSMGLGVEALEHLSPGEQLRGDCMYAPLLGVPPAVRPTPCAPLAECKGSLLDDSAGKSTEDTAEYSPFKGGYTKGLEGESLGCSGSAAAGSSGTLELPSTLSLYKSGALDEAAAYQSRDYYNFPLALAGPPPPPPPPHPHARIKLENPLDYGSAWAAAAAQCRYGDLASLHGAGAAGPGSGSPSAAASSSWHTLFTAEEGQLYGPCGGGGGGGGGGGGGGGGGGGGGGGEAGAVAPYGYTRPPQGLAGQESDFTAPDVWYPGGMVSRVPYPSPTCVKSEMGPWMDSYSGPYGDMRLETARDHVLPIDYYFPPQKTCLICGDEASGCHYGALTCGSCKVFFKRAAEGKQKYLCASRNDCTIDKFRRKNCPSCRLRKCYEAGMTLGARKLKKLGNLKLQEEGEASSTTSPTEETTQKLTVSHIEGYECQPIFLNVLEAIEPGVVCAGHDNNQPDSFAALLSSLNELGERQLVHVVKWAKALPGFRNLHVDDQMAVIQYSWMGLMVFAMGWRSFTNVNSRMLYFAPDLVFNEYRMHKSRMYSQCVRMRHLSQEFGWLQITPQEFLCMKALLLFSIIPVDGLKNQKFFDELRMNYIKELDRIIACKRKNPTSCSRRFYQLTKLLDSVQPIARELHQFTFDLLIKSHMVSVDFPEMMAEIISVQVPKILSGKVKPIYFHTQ

C1CCNCC1
inactive: Potency [1] | Potency [2] | Potency [3] | Potency [4] | Potency [5]

c1ccc2c(c1)-c1cccc3cccc-2c13
inactive: Potency [1] | Potency [2] | Potency [3] | Potency [4] | Potency [5]

CCCCCCCCCCCCN=C(N)N
inactive: viability change, negative = cytotoxic [1] -13.6% [at 3.15 µM] | viability change, negative = cytotoxic [5] -10.3% [at 3.79 µM]
active: Potency [2] 0.845 µM | Potency [3] 1.06 µM

CCCCC1C(=O)NC(=O)N(C2CCCCC2)C1=O (stereo not given)
inactive: Potency [1] | Potency [2] | Potency [3] | Potency [4] | Potency [5]

CCOC(=O)c1cn2nc(OP(=S)(OCC)OCC)cc2nc1C
active: Potency [2] 27.3 µM | Potency [3] 38.6 µM
inactive: Potency [1] | Potency [5]

CC(C)CCCCCCCOC(=O)c1ccccc1C(=O)OCCCCCCCC(C)C
inactive: Potency [1] | Potency [2] | Potency [3] | Potency [4] | Potency [5]

COC1=CC(=O)O[C@@H](/C=C/c2ccc3c(c2)OCO3)C1
inactive: Potency [1] | Potency [2] | Potency [4] | Potency [5]

O=C1CC[C@@]2(O)[C@H]3Cc4ccc(O)c5c4[C@@]2(CCN3CC2CC2)[C@H]1O5
inactive: Potency [1] | Potency [2] | Potency [3] | Potency [4] | Potency [5]

CCOc1cccc(C2(N3CCN(c4ccccc4)CC3)CCC(C)CC2)c1 (stereo not given)
inactive: Potency [1] | Potency [2] | Potency [4]

CNC(=O)Oc1cccc(N=CN(C)C)c1
inactive: Potency [1] | Potency [4]
active: Potency [2] 54.5 µM

CCOP(=O)(SC(C)CC)N1CCSC1=O (stereo not given)
inactive: Potency [1] | Potency [2] | Potency [3] | Potency [4] | Potency [5]

NCCc1cc(O)c(O)cc1O
active: Potency [2] 23.7 µM
inactive: Potency [1] | Potency [4] | Potency [5]

CCc1ccccc1N
inactive: Potency [1] | Potency [2] | Potency [4] | Potency [5]

CC(O)CN1CCN(CC(=O)[O-])CCN(CC(=O)[O-])CCN(CC(=O)[O-])CC1.[Gd+3] (stereo not given)
inactive: Potency [1] | Potency [2] | Potency [3] | Potency [4] | Potency [5]

CCCCCCCCn1sccc1=O
inactive: Potency [1]
active: Potency [2] 4.87 µM and 454 nM | Potency [3] 3.07 µM and 1.02 µM | Potency [4] 4.37 µM and 20.4 µM | Potency [5] 36 µM

CC(C)(C)NCC(O)c1cc(Cl)c(N)c(C(F)(F)F)c1 (stereo not given)
inactive: Potency [1] | Potency [2] | Potency [4] | Potency [6] | Potency [7] | Potency [8] | Potency [5] | Potency [9]

CCOC(=O)C1OC1(C)c1ccccc1 (stereo not given)
inactive: Potency [1] | Potency [2] | Potency [3] | Potency [4] | Potency [5]

CN(C)N
inactive: Potency [1] | Potency [2] | Potency [3] | Potency [4] | Potency [6] | Potency [7] | Potency [8] | Potency [5] | Potency [9]

C=CCc1ccccc1O
inactive: Potency [1] | Potency [2] | Potency [3] | Potency [4] | Potency [5]

CCCSP(=S)(OCC)Oc1ccc(SC)cc1 (stereo not given)
active: Potency [2] 43.3 µM | Potency [3] 27.3 µM
inactive: Potency [1] | Potency [4]

O=C(O)C(F)(F)C(F)(F)C(F)(F)C(F)(F)C(F)(F)F
inactive: Potency [1] | Potency [2] | Potency [3] | Potency [4] | Potency [5]

OCC1CO1 (stereo not given)
inactive: Potency [1] | Potency [2] | Potency [3] | Potency [4] | Potency [5]

CN1CC[C@]23c4c5ccc(O)c4O[C@H]2[C@@H](O)CC[C@H]3[C@H]1C5
inactive: Potency [1] | Potency [2] | Potency [4] | Potency [5]

Clc1ccc2ccccc2c1
inactive: Potency [1] | Potency [2] | Potency [3] | Potency [4] | Potency [6] | Potency [7] | Potency [8] | Potency [5] | Potency [9]

CC(Cc1ccccc1)NCc1ccccc1Cl (stereo not given)
inactive: Potency [1] | Potency [4] | Potency [5]
active: Potency [2] 18.8 µM

COc1cc(C[C@@H](C)N)c(OC)cc1Br
active: Potency [2] 70.4 µM
inactive: Potency [1] | Potency [4] | Potency [5]

CC(C)(C)c1ccc(CCOc2ncnc3ccccc23)cc1
inactive: Potency [1] | Potency [2] | Potency [3] | Potency [4] | Potency [5]

FC(F)OC(F)(F)C(F)Cl (stereo not given)
inactive: Potency [1] | Potency [2] | Potency [4] | Potency [6] | Potency [7] | Potency [8] | Potency [5] | Potency [9]

O=C(O)COc1cc(Cl)c(Cl)cc1Cl
inactive: Potency [1] | Potency [2] | Potency [3] | Potency [4] | Potency [6] | Potency [8] | Potency [5] | Potency [9]

COC1CC(=C(c2cccs2)c2cccs2)C[N+](C)(C)C1 (stereo not given)
active: Potency [2] 23.7 µM | Potency [3] 29.8 µM
inactive: Potency [1] | Potency [4] | Potency [5]

CN1CC[C@]23c4c5ccc(O)c4O[C@H]2[C@@H](O)C=C[C@H]3[C@H]1C5
inactive: Potency [1] | Potency [4] | Potency [6] | Potency [8] | Potency [5] | Potency [9]
